PP5 primary – inhibitors of human protein phosphatase 5 (PP5); actives 0.18% (n = 320,000); P53041; purified PP5c, OMFP substrate fluorescence; inhibition, % at 6.7 µM;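 active = inhibition above the campaign's mean inhibition across all tested compounds plus 3 SD, cut at about 9.5% in these data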
proKLK7 act – activators of human kallikrein-7 zymogen. activation, % at 7 µM. P49862. actives 0.9% (n = 370,000). purified proKLK7, EDANS-DABCYL substrate fluorescence; 100% is mature enzyme control, 0% vehicle;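 active = activation above the mean of all tested compounds plus 3 SD, computed per campaign excluding outliers beyond control limits, cut at about 13% in these data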
PG9 binder – PG9 antibody binding by small molecule; TR-FRET gp120-PG9 antibody binding; inhibition, % at 6.7 µM; actives 0.43% (n = 360,000); in the data active = inhibition above about 8.5%
Rev-erbA mod – Rev-erb alpha (human) modulation | P20393 | Rev-erbα–FITC-DNA binding, fluorescence polarization, 90 min | activity, % at 10 µM | actives 0.79% (n = 370,000);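 active = activity above about 14%, limit read from the data; passing the limit was not always enough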
Target sequence (P20393 whole entry, looked up): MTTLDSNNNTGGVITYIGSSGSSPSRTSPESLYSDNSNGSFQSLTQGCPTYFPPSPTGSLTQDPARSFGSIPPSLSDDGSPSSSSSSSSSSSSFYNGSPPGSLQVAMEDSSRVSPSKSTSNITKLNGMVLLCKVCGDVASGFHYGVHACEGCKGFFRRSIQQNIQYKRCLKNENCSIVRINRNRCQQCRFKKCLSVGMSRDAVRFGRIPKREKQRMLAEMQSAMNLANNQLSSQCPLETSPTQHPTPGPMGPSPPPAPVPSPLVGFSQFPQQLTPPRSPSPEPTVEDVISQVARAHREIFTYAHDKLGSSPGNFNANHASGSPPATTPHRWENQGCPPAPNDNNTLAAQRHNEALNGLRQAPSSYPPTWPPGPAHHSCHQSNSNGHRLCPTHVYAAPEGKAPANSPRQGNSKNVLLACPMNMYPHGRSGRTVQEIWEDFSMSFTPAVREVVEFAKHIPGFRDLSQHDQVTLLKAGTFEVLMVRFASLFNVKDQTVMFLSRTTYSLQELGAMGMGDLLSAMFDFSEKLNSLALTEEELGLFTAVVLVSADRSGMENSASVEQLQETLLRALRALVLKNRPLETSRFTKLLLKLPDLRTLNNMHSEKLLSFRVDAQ
PP1 counter – PP1-alpha (human) inhibition in PP5 counter-screen | P62136 | purified PP1alpha, OMFP fluorescence | inhibition, % at 6.7 µM | actives 0.9% (n = 320,000);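 active = inhibition above the mean inhibition of all tested compounds plus 3 SD, computed separately for each screening campaign, cut at about 15% in these data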
JMJD2C inh – inhibitors of human GASC-1 (JMJD2C) demethylase; GST-JMJD2C(1-420) H3K9me3 demethylation, DELFIA europium; inhibition, % at 2.35 µM; actives 0.069% (n = 330,000); AID 2099;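 active = more than half of a compound's replicate wells show inhibition beyond 50%, single wells judged on their own value; inconclusive = some, but no more than half, of replicates pass 50% inhibition; inactive = no replicate passes 50% inhibition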;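 note: signal counts dimethyl H3K9 product captured on neutravidin plate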
PG9 bind confirm – PG9 antibody binding, confirmed. shares compounds with PG9 binder. TR-FRET PG9 antibody binding, biochemical. AID 651571. inhibition, % at 6.7 µM. actives 90% (n = 1,500); in the data active = inhibition above about 9%
PGV04 Ab binding – PGV04 control antibody binding, counter-screen | shares compounds with PG9 binder | TR-FRET PGV04 antibody-gp120 binding, biochemical | inhibition, % at 6.7 µM | actives 95% (n = 1,500) | AID 651604; in the data active = inhibition above about 9.5%
PG9 bind DR – small molecules binding HIV-1 gp120 antibody PG9; shares compounds with PG9 binder; TR-FRET PG9 antibody-gp120 binding inhibition; IC50, µM; 95 tested, under 10 active; in the data active = IC50 below about 10 µM
PGV04 DR counter – binds control antibody PGV04 in PG9 counter-screen | shares compounds with PG9 binder | TR-FRET binding to control antibody PGV04 | IC50, µM | actives 20% (n = 95) | AID 651937
PG126 binding DR – PG126 binding, dose response counter-screen; shares compounds with PG9 binder; TR-FRET binding to antibody PG126, counterscreen; IC50, µM; actives 20% (n = 95); AID 651939
Of the large screens only hits and unclear results are named; the others gave an inactive call (follow-up assays come after a bar, where shown). Shown are actives, neighbours in structure and some others; about 2.8% of the full set was active somewhere. Cut-off read from the data, not from the text of the source, unless noted: active = IC50 below about 9 µM; inactive = the rest.

Nn1c(SCC(=O)Nc2ccc(C(=O)O)cc2)nnc1-c1ccco1	none (no result: PP5 primary, PG9 binder, PP1 counter, JMJD2C inh)
CCCCC1=CC2=C(c3ccco3)C(=O)C(C)(OC(=O)c3ccc(OC)cc3)C(=O)C2=CN1C1CC1 (stereo not drawn)	PG9 binder 12 | PG9 bind confirm 22 | PGV04 Ab binding 29
CCCn1c(=O)c(C(=O)NCC2CCCO2)c(O)c2ccccc21 (stereo not drawn)	PG9 binder 8.6 | PG9 bind confirm 12 | PGV04 Ab binding 16
Cc1ccc(O)c(C2=Nc3ccccc3N=C(c3ccco3)C2)c1	PG9 binder 59 | PG9 bind confirm 55 | PGV04 Ab binding 69
O=S1(=O)c2ccc(N3CCSCC3)cc2Oc2ccccc2CN1Cc1cn(Cc2ccc(C(F)(F)F)cc2)nn1	none (no result: PP5 primary, PG9 binder, PP1 counter, JMJD2C inh)
CCn1c2ccccc2c2nn(C)c(=N)nc21	none
Fc1ccc2nc(Nc3nc4c(F)cccc4s3)sc2c1	PG9 binder 11 | PG9 bind confirm 14 | PGV04 Ab binding 21
COc1ccc(S(=O)(=O)NNC(=O)c2cc3c4ccccc4n(C)c3s2)cc1	PG9 binder 18 | PG9 bind confirm 19 | PGV04 Ab binding 31
Cn1c(COc2ccccc2)nnc1SCC(=O)Nc1ccccc1-c1ccccc1	none (no result: PP5 primary, PG9 binder, PP1 counter, JMJD2C inh)
CC(=O)c1cccc(NC(=O)c2cnn3c(C)cc(C)nc23)c1	none (no result: PP5 primary, proKLK7 act, PG9 binder, PP1 counter, JMJD2C inh)
C[C@@H]1CN([C@H](C)CO)C(=O)c2cc(NC(=O)Nc3ccccc3)ccc2O[C@@H](C)CCCCO[C@H]1CN(C)S(C)(=O)=O	none (no result: PP5 primary, PP1 counter, JMJD2C inh)
Cc1noc(C)c1S(=O)(=O)N(C)C[C@H]1Oc2ccc(NC(=O)Cn3cnnn3)cc2C(=O)N([C@H](C)CO)C[C@@H]1C	none (no result: PP5 primary, PP1 counter)
COc1cc(NC(=O)c2cccs2)c(C(=O)OCC(=O)c2cc(C)n(-c3ccccc3)c2C)cc1OC	none
CCC(=O)c1cn(CC(=O)Nc2cccc(C)c2C)c2ccccc12	PG9 binder 9.9 | PG9 bind confirm 19 | PGV04 Ab binding 23
CCSc1nnc(NC(=O)CCCOc2ccc(C)cc2)s1	PG9 binder 21 | PG9 bind confirm 13 | PGV04 Ab binding 49
Cc1cc(C)c(NC(=O)c2cn3c4c(c(N5CCN(C)CC5)c(F)cc4c2=O)OCC3C)c(C)c1 (stereo not drawn)	none
CC1=CC(=C(C#N)C#N)C=C(C)N1Cc1ccc(Cl)cc1	PG9 binder 19 | PG9 bind confirm 24 | PGV04 Ab binding 31
CC(C)(C)Cc1nnc(NS(=O)(=O)c2ccccc2)s1	PG9 binder 9.0 | PG9 bind confirm 11 | PGV04 Ab binding 17
CCCCC1=CC2=C(c3ccco3)C(=O)C(C)(OC(=O)c3ccc(OC)cc3)C(=O)C2=CN1C(CO)CO (stereo not drawn)	PG9 binder 13 | PG9 bind confirm 14 | PGV04 Ab binding 17
O=C(CSc1nnc(-c2ccc(Br)cc2)n1C1CCCCC1)N1CCCC1	PG9 binder 9.3 | PG9 bind confirm 8.7 | PGV04 Ab binding 10
CN(C)[C@H]1CCN(c2cccc3c2S(=O)(=O)N2CC[C@@H](C2)O3)C1	none (no result: PP5 primary, PG9 binder, PP1 counter, JMJD2C inh)
Nn1c(=S)[nH]c2sc3c(c2c1=O)CCCC3	PG9 binder 9.7 | PG9 bind confirm 10 | PGV04 Ab binding 9.4 | PG9 bind DR inactive | PGV04 DR counter inactive | PG126 binding DR inactive
CCOC(=O)Cc1csc(NS(=O)(=O)c2ccc3c4c(cccc24)C(=O)N3CC)n1	none
COc1ccccc1N1CCN(N=Cc2ccccc2Br)CC1	none (no result: PP5 primary, PG9 binder, PP1 counter, JMJD2C inh)
COCc1cc(N2CCNC[C@H]2C)ccc1N1C[C@@H](C)O[C@@H](C)C1	none (no result: PP5 primary, PP1 counter, JMJD2C inh)
CC(=O)c1cc(-c2cc3ccccc3o2)c(=O)n2c1CCC2	none (no result: PP5 primary, PG9 binder, PP1 counter, JMJD2C inh)
COC(=O)c1ccc(CN2C(=O)[C@]3(OCCC=C[C@H]3C)c3cc(OC)ccc32)cc1	none (no result: PP5 primary, PP1 counter, JMJD2C inh)
CCCCCCC(=O)O[C@H]1CC[C@H]2[C@@H]3CCc4cc(O)ccc4[C@H]3CC[C@]12C	none (no result: PP5 primary, proKLK7 act, PG9 binder, PP1 counter, JMJD2C inh)
C=CCn1c(C)c(C(=O)OCC)c2cc(O)c3ccccc3c21	PG9 binder 11 (no result: PP5 primary, PP1 counter) | PG9 bind confirm inactive | PGV04 Ab binding inactive | PG9 bind DR inactive | PGV04 DR counter inactive | PG126 binding DR inactive
O=S1(=O)N[C@@H](Cc2ccccc2)COc2cccc(NCCCN3CCOCC3)c21	none (no result: PP5 primary, PP1 counter, JMJD2C inh)
O=C(N[C@H](Cc1ccccc1)C(=O)N1CCN(c2ncccn2)CC1)[C@H]1O[C@@H](n2ccc(=O)[nH]c2=O)[C@H](O)[C@@H]1O	none (no result: PP5 primary, PP1 counter, JMJD2C inh)
O=C(Cn1c(-c2cncs2)nc2ccccc21)N1CCOCC1	none (no result: PP5 primary, PG9 binder, PP1 counter, JMJD2C inh)
N#Cc1c(-c2ccco2)nc(SCc2ccc(F)cc2)[nH]c1=O	PG9 binder 33 | PG9 bind confirm 33 | PGV04 Ab binding 37
CN(C)[C@@H]1CCN(c2ccc3c(c2)OCCCN(C2CC2)S3(=O)=O)C1	none (no result: PP5 primary, PG9 binder, PP1 counter, JMJD2C inh)
COc1ccc(C2NC(=O)c3sc4nc(C)c(C(C)=O)c(-c5ccc(Cl)cc5)c4c3N2)cc1 (stereo not drawn)	PG9 binder 9.3 | PG9 bind confirm 22 | PGV04 Ab binding 40
CCCc1cc(=O)oc2cc(OCC(=O)Nc3ccc(S(N)(=O)=O)cc3)ccc12	PG9 binder 18 | PG9 bind confirm 24 | PGV04 Ab binding 22 | PG9 bind DR inactive | PGV04 DR counter inactive | PG126 binding DR inactive
CCc1ccccc1NC(=O)c1nnn(CC(=O)Nc2cccc(C)c2)c1N	none
COc1ccccc1C(=O)Nc1nnc(S(=O)(=O)N2CCCCC2)s1	PG9 binder 36 | PG9 bind confirm 35 | PGV04 Ab binding 42
CCCCOc1ccc(-c2c(C(=O)Nc3ccccc3)c(C)[nH]c(=S)c2C#N)cc1	PG9 binder 60 | PG9 bind confirm inactive | PGV04 Ab binding inactive
O=C(CNC(=O)c1ccc(Br)cc1)c1ccc(Br)cc1	PG9 binder 11 | PG9 bind confirm 18 | PGV04 Ab binding 26
